According to ChEMBL document CHEMBL3988442, “University of Dundee, Small-Polar-MMV Screening Library” (2021):
For some of these results: Entries with a potency or affinity are not part of this list.

How the values were obtained:
Set-up in all cases: scale not given: direction of the effect not stated beside the values
[1] = biological target: Protein translocase subunit SecA (Escherichia coli (strain K12)) (UniProt P10408); experiment: Assay to Identify E. coli SecA ATPase Inhibitors; format: functional; conditions: 30 µM
[2] = biological target: T1, Ubiquitin-activating enzyme e1, putative (Leishmania donovani (strain BPK282A1)) (UniProt E9BSI1); experiment: Leishmania donovani Ubiquitin Activating Enzyme (LdE1); format: functional; conditions: 30 µM
T1 sequence (whole entry): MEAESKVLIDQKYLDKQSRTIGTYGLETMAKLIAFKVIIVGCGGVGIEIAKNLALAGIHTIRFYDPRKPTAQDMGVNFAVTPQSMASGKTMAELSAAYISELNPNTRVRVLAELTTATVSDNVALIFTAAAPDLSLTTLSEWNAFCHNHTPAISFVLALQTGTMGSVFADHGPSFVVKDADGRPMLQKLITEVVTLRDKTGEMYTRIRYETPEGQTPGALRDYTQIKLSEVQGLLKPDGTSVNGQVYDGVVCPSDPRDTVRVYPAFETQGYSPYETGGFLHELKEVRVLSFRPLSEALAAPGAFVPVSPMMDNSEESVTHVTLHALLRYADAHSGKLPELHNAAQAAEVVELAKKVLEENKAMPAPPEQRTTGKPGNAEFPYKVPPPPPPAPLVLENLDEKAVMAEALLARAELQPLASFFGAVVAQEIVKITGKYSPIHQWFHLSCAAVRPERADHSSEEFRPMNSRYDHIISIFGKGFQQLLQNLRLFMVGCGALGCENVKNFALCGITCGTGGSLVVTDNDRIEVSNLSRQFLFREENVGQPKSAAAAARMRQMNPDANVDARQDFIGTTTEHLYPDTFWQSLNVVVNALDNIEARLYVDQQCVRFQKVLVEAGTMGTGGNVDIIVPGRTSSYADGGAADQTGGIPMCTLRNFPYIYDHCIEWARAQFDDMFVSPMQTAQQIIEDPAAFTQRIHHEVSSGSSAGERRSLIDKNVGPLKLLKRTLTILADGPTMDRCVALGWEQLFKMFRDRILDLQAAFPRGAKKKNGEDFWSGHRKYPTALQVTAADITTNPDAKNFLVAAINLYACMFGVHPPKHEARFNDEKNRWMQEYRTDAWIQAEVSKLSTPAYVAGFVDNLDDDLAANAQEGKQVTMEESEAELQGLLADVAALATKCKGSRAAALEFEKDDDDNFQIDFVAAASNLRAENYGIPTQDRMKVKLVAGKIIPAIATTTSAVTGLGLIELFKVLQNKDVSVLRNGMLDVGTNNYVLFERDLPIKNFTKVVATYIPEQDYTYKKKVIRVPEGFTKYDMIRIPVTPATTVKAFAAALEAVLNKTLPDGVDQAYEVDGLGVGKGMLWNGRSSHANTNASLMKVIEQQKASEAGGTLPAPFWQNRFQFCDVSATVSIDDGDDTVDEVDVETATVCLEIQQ

[3] = biological target: AMP-activated protein kinase, AMPK (Homo sapiens) (UniProt P54646+O43741+P54619+Q9UGJ0+Q9Y478+Q13131+Q9UGI9); experiment: AMP-dependent Kinase enzyme assay. An in vitro enzyme assay that detects ADP turnover that is directly proportional to AMPK activity. This uses naive AMPK that is activated during the assay with MK-8722; format: functional; conditions: 30 µM
[4] = biological target: Sialic acid-binding Ig-like lectin 9 (Homo sapiens) (UniProt Q9Y336); experiment: Hs-Siglec9 ALPHAscreen SOP 20170721; conditions: 10 µM
Trypanosoma cruzi = experiment: Trypanosoma cruzi phosphomannomutase and mannose-1-phosphate guanylyltransferase assay; format: functional; conditions: 10 µM
[5] = biological target: T2, Arginase-2, mitochondrial (Homo sapiens) (UniProt P78540); experiment: in vitro enzyme assay to detect the production of urea directly proportional to the activity of Arginase II; format: functional; conditions: 33.3 µM; further: in the data most compounds retested in dose-response had high values
T2 sequence (whole entry): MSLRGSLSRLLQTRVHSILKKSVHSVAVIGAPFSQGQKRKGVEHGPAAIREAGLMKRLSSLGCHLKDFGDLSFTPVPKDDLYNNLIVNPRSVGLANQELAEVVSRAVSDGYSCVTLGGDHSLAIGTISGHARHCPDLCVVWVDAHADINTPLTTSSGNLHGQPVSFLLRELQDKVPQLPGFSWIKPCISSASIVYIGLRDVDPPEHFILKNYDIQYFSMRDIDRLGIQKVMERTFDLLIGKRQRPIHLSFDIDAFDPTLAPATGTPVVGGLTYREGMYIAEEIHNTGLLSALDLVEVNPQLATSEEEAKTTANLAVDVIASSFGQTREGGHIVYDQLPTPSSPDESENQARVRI

[6] = biological target: T3, Proteasome subunit beta (Trypanosoma cruzi) (UniProt O96673); experiment: Trypanosoma cruzi proteasome chymotrypsin-like activity (TcProtChymo) assay.; further: in the data most compounds retested in dose-response had high values; format: functional; conditions: 9.37 µM
T3 sequence (whole entry): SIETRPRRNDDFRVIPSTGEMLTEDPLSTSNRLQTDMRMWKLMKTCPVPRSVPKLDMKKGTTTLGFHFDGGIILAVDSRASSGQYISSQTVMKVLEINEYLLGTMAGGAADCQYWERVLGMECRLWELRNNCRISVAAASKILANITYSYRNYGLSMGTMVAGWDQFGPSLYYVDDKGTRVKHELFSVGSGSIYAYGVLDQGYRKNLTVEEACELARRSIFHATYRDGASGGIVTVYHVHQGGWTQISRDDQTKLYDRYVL

Homo sapiens = species: Homo sapiens; experiment: To identify inhibition of the IFN signalling (Jak-Stat) pathway via expression of an eGFP reporter gene under the control of an IFN-stimulated response element (ISRE) containing MxA promoter.; format: functional; conditions: 30 µM
[7] = biological target: T4, Tyrosyl-tRNA synthetase, putative (Trypanosoma cruzi (strain CL Brener)) (UniProt Q4DSP6); experiment: Trypanosoma cruzi tyrosyl tRNA synthetase (TcYRS) _High Tyrosine SOP; format: functional; conditions: 30 µM; further: in the data most compounds retested in dose-response had high values
T4 sequence (whole entry): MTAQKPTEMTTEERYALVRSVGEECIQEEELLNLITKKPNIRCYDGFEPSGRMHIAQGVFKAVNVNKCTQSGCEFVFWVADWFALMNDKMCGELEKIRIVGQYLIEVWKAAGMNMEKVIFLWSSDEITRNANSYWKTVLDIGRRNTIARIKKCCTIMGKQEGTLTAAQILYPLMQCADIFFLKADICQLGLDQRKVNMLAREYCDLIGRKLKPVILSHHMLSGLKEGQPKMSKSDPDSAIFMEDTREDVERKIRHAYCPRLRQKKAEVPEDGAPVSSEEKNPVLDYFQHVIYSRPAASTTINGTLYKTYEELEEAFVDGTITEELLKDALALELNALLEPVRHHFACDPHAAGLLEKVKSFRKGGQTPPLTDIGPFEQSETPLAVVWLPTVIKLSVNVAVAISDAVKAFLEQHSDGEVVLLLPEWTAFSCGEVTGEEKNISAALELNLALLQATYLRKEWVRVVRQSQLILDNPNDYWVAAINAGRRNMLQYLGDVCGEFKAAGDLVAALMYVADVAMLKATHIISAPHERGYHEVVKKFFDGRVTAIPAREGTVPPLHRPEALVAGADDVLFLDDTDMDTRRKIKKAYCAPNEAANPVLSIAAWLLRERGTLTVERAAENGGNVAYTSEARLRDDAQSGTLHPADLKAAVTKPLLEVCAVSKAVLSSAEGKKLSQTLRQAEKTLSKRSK

[8] = biological target: T4, Tyrosyl-tRNA synthetase, putative (Trypanosoma cruzi (strain CL Brener)); experiment: Trypanosoma cruzi tyrosyl tRNA synthetase (TcYRS) SOP; format: functional; conditions: 30 µM
[9] = biological target: Chromo domain-containing protein 1 (Saccharomyces cerevisiae (strain ATCC 204508 / S288c) (Baker's yeast)) (UniProt P32657); experiment: ScCHD-1 Enzyme Inhibition Assay; format: functional; conditions: 30 µM; further: in the data most compounds retested in dose-response had high values
Chain of Chromo domain-containing protein 1 (Saccharomyces cerevisiae (strain ATCC 204508 / S288c) (Baker's yeast)) (P32657 whole entry, the tested form may be a part): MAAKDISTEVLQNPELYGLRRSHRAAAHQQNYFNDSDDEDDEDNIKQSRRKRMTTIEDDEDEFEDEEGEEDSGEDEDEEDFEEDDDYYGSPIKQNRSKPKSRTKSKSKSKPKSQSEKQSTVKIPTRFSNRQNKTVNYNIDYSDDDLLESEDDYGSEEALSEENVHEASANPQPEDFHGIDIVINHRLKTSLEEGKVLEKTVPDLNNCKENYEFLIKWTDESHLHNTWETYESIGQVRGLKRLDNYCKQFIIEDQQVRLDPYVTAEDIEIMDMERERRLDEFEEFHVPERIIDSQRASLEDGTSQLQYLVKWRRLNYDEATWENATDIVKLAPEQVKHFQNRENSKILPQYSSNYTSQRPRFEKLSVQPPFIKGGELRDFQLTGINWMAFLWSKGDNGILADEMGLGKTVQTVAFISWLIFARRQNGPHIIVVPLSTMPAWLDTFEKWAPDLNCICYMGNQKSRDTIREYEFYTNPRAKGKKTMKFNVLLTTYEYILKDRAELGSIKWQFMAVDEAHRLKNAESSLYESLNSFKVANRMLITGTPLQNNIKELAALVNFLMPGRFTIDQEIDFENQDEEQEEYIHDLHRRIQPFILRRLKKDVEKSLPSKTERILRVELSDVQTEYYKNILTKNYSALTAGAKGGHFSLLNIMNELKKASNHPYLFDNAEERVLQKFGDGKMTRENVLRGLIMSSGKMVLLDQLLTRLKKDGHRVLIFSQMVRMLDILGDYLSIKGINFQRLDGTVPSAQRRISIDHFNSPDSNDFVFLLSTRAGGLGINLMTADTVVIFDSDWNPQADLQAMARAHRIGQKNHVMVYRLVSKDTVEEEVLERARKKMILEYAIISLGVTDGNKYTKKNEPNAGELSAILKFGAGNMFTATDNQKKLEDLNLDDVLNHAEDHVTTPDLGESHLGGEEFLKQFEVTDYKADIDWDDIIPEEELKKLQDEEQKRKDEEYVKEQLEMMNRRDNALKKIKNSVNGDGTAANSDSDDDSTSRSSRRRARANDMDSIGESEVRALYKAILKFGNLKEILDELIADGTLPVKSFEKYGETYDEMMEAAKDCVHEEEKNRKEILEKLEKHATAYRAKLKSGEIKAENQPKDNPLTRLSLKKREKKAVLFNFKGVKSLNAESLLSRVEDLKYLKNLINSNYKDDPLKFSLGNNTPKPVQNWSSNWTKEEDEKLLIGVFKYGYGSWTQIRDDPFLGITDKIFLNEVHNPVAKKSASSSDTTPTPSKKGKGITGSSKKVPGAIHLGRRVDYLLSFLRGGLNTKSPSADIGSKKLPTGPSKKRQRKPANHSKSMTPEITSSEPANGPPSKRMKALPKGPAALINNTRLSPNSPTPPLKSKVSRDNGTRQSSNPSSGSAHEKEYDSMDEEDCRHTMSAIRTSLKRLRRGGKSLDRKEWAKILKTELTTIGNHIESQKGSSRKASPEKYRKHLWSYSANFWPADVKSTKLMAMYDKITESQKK

Chain of Sialic acid-binding Ig-like lectin 9 (Homo sapiens) (Q9Y336 whole entry): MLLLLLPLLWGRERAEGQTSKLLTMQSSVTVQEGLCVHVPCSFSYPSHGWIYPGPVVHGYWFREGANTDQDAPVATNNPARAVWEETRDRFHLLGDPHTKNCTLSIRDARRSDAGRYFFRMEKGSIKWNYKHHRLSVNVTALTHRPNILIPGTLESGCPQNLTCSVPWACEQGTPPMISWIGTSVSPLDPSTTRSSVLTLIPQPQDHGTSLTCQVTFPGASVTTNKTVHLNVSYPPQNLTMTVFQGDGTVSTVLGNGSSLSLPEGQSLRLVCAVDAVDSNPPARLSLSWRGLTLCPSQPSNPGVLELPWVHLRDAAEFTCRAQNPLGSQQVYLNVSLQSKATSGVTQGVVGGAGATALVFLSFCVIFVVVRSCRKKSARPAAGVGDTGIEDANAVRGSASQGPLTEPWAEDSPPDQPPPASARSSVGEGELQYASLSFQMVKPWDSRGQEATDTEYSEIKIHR
Chain of Protein translocase subunit SecA (Escherichia coli (strain K12)) (P10408 whole entry): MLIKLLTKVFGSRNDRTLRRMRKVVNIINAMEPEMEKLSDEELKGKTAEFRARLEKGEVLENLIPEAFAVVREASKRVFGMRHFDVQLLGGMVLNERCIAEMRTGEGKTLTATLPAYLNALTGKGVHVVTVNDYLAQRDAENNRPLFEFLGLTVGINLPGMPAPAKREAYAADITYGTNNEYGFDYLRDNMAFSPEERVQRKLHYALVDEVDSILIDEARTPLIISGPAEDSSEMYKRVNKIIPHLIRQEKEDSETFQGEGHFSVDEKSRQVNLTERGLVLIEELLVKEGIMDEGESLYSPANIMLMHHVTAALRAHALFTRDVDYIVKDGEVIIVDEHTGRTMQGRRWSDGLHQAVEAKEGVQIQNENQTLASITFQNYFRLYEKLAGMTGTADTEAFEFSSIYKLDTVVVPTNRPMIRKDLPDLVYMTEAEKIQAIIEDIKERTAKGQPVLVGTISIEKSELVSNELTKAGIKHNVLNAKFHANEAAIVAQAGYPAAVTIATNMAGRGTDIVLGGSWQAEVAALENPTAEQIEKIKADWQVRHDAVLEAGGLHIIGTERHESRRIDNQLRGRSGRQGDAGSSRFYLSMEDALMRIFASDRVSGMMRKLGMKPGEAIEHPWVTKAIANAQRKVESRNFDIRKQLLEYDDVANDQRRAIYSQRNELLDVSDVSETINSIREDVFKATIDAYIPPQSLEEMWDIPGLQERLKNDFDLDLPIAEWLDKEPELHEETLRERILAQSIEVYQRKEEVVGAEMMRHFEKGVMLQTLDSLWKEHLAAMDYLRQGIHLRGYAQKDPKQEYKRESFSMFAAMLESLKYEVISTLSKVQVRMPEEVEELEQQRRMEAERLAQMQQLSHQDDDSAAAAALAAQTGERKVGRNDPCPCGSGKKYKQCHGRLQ

| SMILES | Percent Effect [1] | Percent Effect [2] | Percent Effect [3] | Percent Effect [4] | Percent Effect (Trypanosoma cruzi) | Percent Effect [5] | Percent Effect [6] | Percent Effect (Homo sapiens) | Percent Effect [7] | Percent Effect [8] | Percent Effect [9] |
| --- | --- | --- | --- | --- | --- | --- | --- | --- | --- | --- | --- |
| COCCC1COC2(CCN(C(=O)c3ccco3)CC2)C1 (stereo not drawn) | -2.43% | 13.3% | 5.93% | 0.194% | -0.787% | 3.5% | 0.264% | 0.48% | 8.51% | 16.7% | -2.69% |
| CN1C(=O)C(C)(C)COc2cc(NS(=O)(=O)c3ccccc3)ccc21 | -2.86% | 8.22% | -14% | 10.6% | -0.979% | 2.27% | 14.2% | 46.6% | -8.6% | 12.5% | -7.69% |
| CC(=O)N(Cc1noc(C2CC2)n1)C1CCN(Cc2nccn2C)C1 (stereo not drawn) | -1.42% | 16.2% | -8.4% | -4.39% | -6.22% | -4.25% | 11.1% | 11.5% | 3.96% | 18.3% | -5.65% |
| COc1ccccc1C1CNC(=O)c2nc(-c3ncc[nH]3)[nH]c2C1 (stereo not drawn) | -0.895% | 16.2% | -2.89% | 12.1% | 7.14% | 4.29% | 14.3% | 20.7% | 14.3% | 29.3% | -3.23% |
| CN(Cc1nnc(C2CC2)n1C)C1CCN(Cc2ccc(F)cc2)C1 (stereo not drawn) | -0.349% | 18.9% | -8.58% | 2.26% | 0.283% | -8.02% | 13% | 5.85% | -1.48% | 18.5% | -10.5% |
| Cc1nc(CN(Cc2ccccc2)C2CCS(=O)(=O)C2)oc1C (stereo not drawn) | -2.4% | 15.8% | -3.46% | 2.71% | 5.32% | -1.08% | 10.4% | -8.35% | 7.39% | 23.5% | -6.72% |
| Cc1ccc(-c2cc(CNC(=O)N3CCOC(C)C3)on2)cc1 (stereo not drawn) | 0.724% | 8.11% | 7.2% | -10.1% | -4.92% | 3.88% | 7.54% | 20.6% | 6.93% | 13.4% | -5.48% |
| CCCS(=O)(=O)N1C[C@H]2OC(=O)N(CCc3cccc(Cl)c3)[C@H]2C1 | -5.06% | 2.67% | -2.35% | -2.36% | -3.21% | -2.08% | 5.93% | 16.4% | -0.546% | 3.7% | -2.16% |
